Source: PubChem BioAssay (several laboratories)
The list is not random: actives were taken first. Their share in the collection is about 3.4%.
ssDAF12 agonist: activators of S. stercoralis DAF-12 nuclear receptor. HEK293 ssDAF-12/GRIP1 lit1-tk-luc reporter, luminescence; % of 3 µM dafachronic acid response. activation, % at 6.8 µM. actives 1% (n = 370,000). AID 652126;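 active = activation above the mean over all tested compounds plus 3 SD, cut at about 0.9% in these data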;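 note: 0% = DMSO-only wells and 100% = 3 µM delta7-dafachronic acid wells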
hgDAF-12 ag: agonists of H. glycines DAF-12 nuclear receptor | AID 687014 | actives 1.8% (n = 370,000) | HEK293 GAL4-hgDAF12 UAS-luciferase reporter, agonist luminescence; normalized to butyrate control | activation, % at 6.8 µM;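 active = activation above a cutoff set at the mean of all screened compounds plus 3 SD, cut at about 10% in these data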;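 note: 0% = DMSO wells and 100% = sodium butyrate wells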
NF-kB neuron act: compounds increasing NF-kB expression in human neuronal cells; NF-kB reporter expression; active compounds read high; fold change at 12.5 µM; actives 1.6% (n = 190,000); in the data active = fold change above about 3.3
hcDAF12 agonist: activators of H. contortus DAF-12 nuclear receptor; AID 652067; activation, % at 6.8 µM; HEK293 hcDAF-12 lit1-tk-luc reporter, luminescence; 0% DMSO, 100% Δ7-dafachronic acid; actives 1.4% (n = 370,000);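 active = activation above the mean of all tested compounds plus 3 SD, cut at about 5.5% in these data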;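 note: 100% = response to 3 µM Δ7-dafachronic acid high control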
APP 5'UTR act: APP 5'UTR luciferase reporter activation; SH-SY5Y APP 5'UTR luciferase reporter, luminescence; zero percent = DMSO vehicle wells; activation, % at 2 µM; actives 1% (n = 190,000); AID 1276;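 active = activation above a set limit, based on mean plus 3 SD of controls, cut at about 140% in these data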
Numbers without * were called inactive.

How did O=C(NCCc1ccccc1)c1ccc(Sc2ccccc2Cl)c([N+](=O)[O-])c1 do in these assays?
ssDAF12 agonist: -1; hgDAF-12 ag: -1; hcDAF12 agonist: -1

Results for O=C(Cc1sc(Nc2ccccc2)nc1-c1ccccc1)NCc1ccccn1 ?
ssDAF12 agonist: 0; hgDAF-12 ag: 11*; NF-kB neuron act: 1.4; hcDAF12 agonist: 6.0*; APP 5'UTR act: 8

Results for CCOC(=O)N1CCN(C(=O)C[C@H]2C[C@@]3(C(=O)OC)C(=C[C@H](COCc4ccccc4)O[C@@H]3C)N(Cc3cccc4ccccc34)C2=O)CC1 ?
ssDAF12 agonist: -2; hgDAF-12 ag: 1; hcDAF12 agonist: -3

Results for Cc1onc(-c2ccccc2)c1C(=O)Nc1nc2c(s1)CCCC2 ?
ssDAF12 agonist: -1; hgDAF-12 ag: 5; NF-kB neuron act: 0.57; hcDAF12 agonist: 2

What do the screens show for `Cc1cccc(NC(=O)CSc2nc3c([nH]c4ccccc43)c(=O)n2C)c1`?
ssDAF12 agonist: 1; hgDAF-12 ag: 5; NF-kB neuron act: 0.8; hcDAF12 agonist: 6.0*; APP 5'UTR act: -10

What do the screens show for `CCOC(=O)CC[C@@H]1CC[C@]2(CCCN(Cc3nccn3C)C2)O1`?
ssDAF12 agonist: -2; hgDAF-12 ag: 3; hcDAF12 agonist: -1

How did O=C(Cc1nnc(NC(=O)c2ccccc2)s1)N/N=C/c1cccc(O)c1 do in these assays?
ssDAF12 agonist: -1; hgDAF-12 ag: 1; hcDAF12 agonist: -1

What do the screens show for `COc1ccc(CNc2ccc([N+](=O)[O-])cn2)cc1`?
ssDAF12 agonist: 0; hgDAF-12 ag: 12*; hcDAF12 agonist: 0

How did O=c1cccccc1NN=C1CCCCC1 do in these assays?
ssDAF12 agonist: 0; hgDAF-12 ag: 11*; hcDAF12 agonist: 3

What do the screens show for `Cc1cc([N+](=O)[O-])nn1CC(=O)N(C)Cc1ccccc1`?
ssDAF12 agonist: -2; hgDAF-12 ag: -2; hcDAF12 agonist: -2

Results for O=C(NCCc1c[nH]c2ccccc12)C(=O)NCC1OCCCN1S(=O)(=O)c1ccc(F)cc1 (centres undefined) ?
ssDAF12 agonist: -1; hgDAF-12 ag: -4; NF-kB neuron act: 1.1; hcDAF12 agonist: -1; APP 5'UTR act: -19

How did C=CCN1C(=O)[C@@H](CC(=O)N2CCC(c3ccccc3)CC2)[C@]2(C(=O)OCC)CCCCC/C=C/12 do in these assays?
ssDAF12 agonist: -1; hgDAF-12 ag: -3; hcDAF12 agonist: -2

Results for Cc1ccnc(NC(=O)CCNC(=O)c2ccc(Cl)cc2)c1 ?
ssDAF12 agonist: -1; hgDAF-12 ag: 11*; hcDAF12 agonist: 3

How did Fc1ccc(NC(=S)Nc2cccc3ccccc23)cc1 do in these assays?
ssDAF12 agonist: 0; hgDAF-12 ag: 2; hcDAF12 agonist: 5.7*

Results for COC(=O)[C@]12C[C@H](CC(=O)N3CCN(C(=O)c4ccco4)CC3)C(=O)N(Cc3ccco3)C1=C[C@H](COCc1ccccc1)O[C@@H]2C ?
ssDAF12 agonist: -1; hgDAF-12 ag: -3; hcDAF12 agonist: -2

What do the screens show for `CCOC(=O)C(Cc1ccccc1)NC(=O)CCc1c(C)nc2ncnn2c1C` (centres undefined)?
ssDAF12 agonist: -1; hgDAF-12 ag: 1; NF-kB neuron act: 0.98; hcDAF12 agonist: 5.7*; APP 5'UTR act: 0

What do the screens show for `O=C(NCCN1C(=O)C2C3C=CC(C3)C2C1=O)Nc1ccccc1` (centres undefined)?
ssDAF12 agonist: -2; hgDAF-12 ag: 1; NF-kB neuron act: 1.4; hcDAF12 agonist: -1

Results for COc1cccc(-c2ccc(C#N)c(SCC(=O)NCCc3ccccc3)n2)c1 ?
ssDAF12 agonist: 1.0*; hgDAF-12 ag: 0; NF-kB neuron act: 0.82; hcDAF12 agonist: -1; APP 5'UTR act: -2

What do the screens show for `Cc1cccc(Nc2nc(-c3ccncc3)cs2)c1`?
ssDAF12 agonist: 0; hgDAF-12 ag: 11*; NF-kB neuron act: 0.67; hcDAF12 agonist: 3; APP 5'UTR act: 51

What do the screens show for `CCCCOc1ccc(C(=O)Nc2cccc(C)n2)cc1`?
ssDAF12 agonist: -1; hgDAF-12 ag: 8; NF-kB neuron act: 4*; hcDAF12 agonist: 1; APP 5'UTR act: 111

How did CC(C)(C)Cc1c(-c2cccc(Cl)c2)nc2ccc(Br)cn12 do in these assays?
ssDAF12 agonist: 2.1*; hgDAF-12 ag: -1; hcDAF12 agonist: -1

Results for COc1ccc(S[C@]2(C(=O)N3CCOCC3)CC(=O)N(c3ccc(C#N)cc3)[C@@H]2c2ccc(OC)cc2)cc1 ?
ssDAF12 agonist: -1; hgDAF-12 ag: -2; hcDAF12 agonist: -2

What do the screens show for `COC(=O)[C@]12C[C@H](CC(=O)NCC34CC5CC(CC(C5)C3)C4)C(=O)N(CCc3ccc(OC)c(OC)c3)C1=C[C@H](COCc1ccccc1)O[C@@H]2C`?
ssDAF12 agonist: -1; hgDAF-12 ag: 1; hcDAF12 agonist: -4

What do the screens show for `O=C(CSc1cccc[n+]1[O-])c1cc2ccccc2o1`?
NF-kB neuron act: 4.2*; APP 5'UTR act: 31

What do the screens show for `C/C(=N\Nc1ccc([N+](=O)[O-])cc1)c1cc2ccccc2o1`?
ssDAF12 agonist: -1; hgDAF-12 ag: 4; NF-kB neuron act: 0.95; hcDAF12 agonist: 6.4*; APP 5'UTR act: 5

Results for COc1cc(/C=C/C(=O)c2ccccc2)cc(OC)c1OC ?
ssDAF12 agonist: -2; hgDAF-12 ag: -3; hcDAF12 agonist: -2

What do the screens show for `Cc1ccc(-c2nc3ncccn3c2NC(=O)c2ccc(F)cc2)cc1`?
ssDAF12 agonist: -1; hgDAF-12 ag: 1; hcDAF12 agonist: -1

Results for O=C1N/C(=N/O)S/C1=C/c1cccnc1 ?
ssDAF12 agonist: -2; hgDAF-12 ag: -2; NF-kB neuron act: 1.1; hcDAF12 agonist: 0; APP 5'UTR act: 35

How did CCCCNC(=O)C(NC(=O)Cc1cc(C(F)(F)F)cc(C(F)(F)F)c1)C(=O)c1ccccc1 (centres undefined) do in these assays?
ssDAF12 agonist: 0; hgDAF-12 ag: 2; hcDAF12 agonist: 0

Results for COC(=O)c1ccc(N=NN2CCCCC2)cc1 ?
ssDAF12 agonist: 1; hgDAF-12 ag: 10; NF-kB neuron act: 3.3*; hcDAF12 agonist: 2; APP 5'UTR act: 151*

How did Cc1ccc(NS(=O)(=O)c2cc3c(cc2Cl)NC(=O)CO3)cc1C do in these assays?
ssDAF12 agonist: -1; hgDAF-12 ag: -3; hcDAF12 agonist: -1

How did Cc1ccc(Cc2c(-c3cccc(Br)c3)nc3ccc(Cl)cn23)cc1 do in these assays?
ssDAF12 agonist: 0; hgDAF-12 ag: 7; hcDAF12 agonist: 2

Results for O=C(O)C1CCN(C(=O)CSc2nc3ccccc3s2)CC1 ?
ssDAF12 agonist: 0; hgDAF-12 ag: 0; NF-kB neuron act: 0.86; hcDAF12 agonist: 2; APP 5'UTR act: 18

What do the screens show for `Cc1ccccc1CN1CCCCC(NC(=O)C2CCCCC2)C1=O` (centres undefined)?
ssDAF12 agonist: -1; hgDAF-12 ag: -1; hcDAF12 agonist: -3

How did Cc1cc(C)cc(NC(=O)c2ccc([N+](=O)[O-])o2)c1 do in these assays?
ssDAF12 agonist: -2; hgDAF-12 ag: -11; NF-kB neuron act: 6.1*; hcDAF12 agonist: -3; APP 5'UTR act: -71
